From PubChem BioAssay AID1159506 (National Center for Advancing Translational Sciences (NCATS), 2015)
The full ranking holds about 59,000 sequences; the median of the read-out is about -0.00055, and the lowest 2% start at about -2. The sample as a whole holds a higher share of the lowest values than the screen did.

Test: Identification of proteins required for the processing of the EWS-FLI1 nascent transcript;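 also: robust z of luciferase light less the median z of siRNAs with the same seed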
Settings: TC32 Ewing sarcoma NR0B1-luc vs CMV-luc (EWS-FLI1 target promoter against control promoter), 48 h; screened at 20 nM (by protocol)
Method: Ewing sarcoma (ES) cells depend on the EWS-FLI1 fusion transcription factor for cell survival. Using an assay of EWS-FLI1 activity and genome-wide siRNA screening we have identified proteins required for the processing of the EWS-FLI1 nascent transcript. Parallel genome-wide siRNA-mediated RNAi screens were conducted in Ewing sarcoma TC32 cell lines expressing a luciferase (luc) reporter protein driven by either the promoter of the EWS-FLI1 target gene NR0B1 (TC32-NR0B1-luc) or the CMV promoter (TC32-CMV-luc). Luciferase activity was assessed 48 hours post siRNA-transfection.
Twenty microl of serum-free media containing Lipofectamine RNAiMax (0.05 microl) was added to wells containing siRNA (0.8 pmol). Lipid and siRNA were allowed to complex for 45 min at ambient temperature before addition of 600 cells in RPMI-1640, 20% FBS to yield final transfection mixtures containing 20 nM siRNA in RPMI-1640, 10% FBS. Luciferase expression was measured using OneGlo (Promega, Madison, WI). The genome-wide screening campaign was conducted using Ambion's human genome library version 4.1 (Ambion, Austin TX). This library targets approximately 21000 human genes, three siRNAs per gene. Each siRNA is arrayed in an individual well of a 384-well plate. Parallel transfections were conducted in TC32-NR0B1-luc and TC32-CMV-luc cell lines and luciferase expression (OneGlo, Promega) was assayed 48 h later on a PerkinElmer Envision 2104 Multilabel plate reader (PerkinElmer, Waltham, MA). Qiagen's AllStars Negative control was incorporated on all screening plates for normalization (16 wells per plate). Qiagen, Germantown, MDsiGL4 was incorporated as a positive transfection control (16 wells per plate) on all plates. […] The raw luciferase data for the NR0B1- and CMV-luc screens were normalized and z-score-MAD transformed using standard methods (Chung et al., 2008). The miRNA-like seed sequence of every siRNA was determined and the median z-score for all siRNA sequences with the same seed sequence was calculated. This z-score was subtracted from the z-score associated with each siRNA with that seed sequence to generate a seed-adjusted z-score value (Z) that was used when the results for the three siRNAs corresponding to each gene were compared (Marine et al., 2012)

Sequence	seed-corrected z-score
UUUCUCUGAAGUUAAGUCC against G0S2	-0.192
AAACCAAACAAGGAUACCU against C20orf173	2.47
AGAAGAUGAAUCACAGAGC against BAGE4	-0.377
AUAUGUUCGACUAUCAUGG against KATNBL1	-3.24
AUUCGAAUUAGGUAUUGGG against MAK16	0.538
GAGCCGAACACCACUAUGG against SYNGR1	-0.617
UUCUCGAUGCUUGUGGUUU against DMBX1	-0.553
UAAAUAAUAUUGCACAUAC against FAM228A	0.618
UUCAUUUGCUCGAUGGUUG against MAPK1	1.09
UGACAUAUGAGUUCGAUGG against ZCCHC17	0.589
UGAUAGAUGAAUAUCAUCC against KIAA0232	-0.728
UAUUCUUACUGAUCGUUUG against FLI1	-6.54
AAAGACACCGUAGCUGAGG against MFNG	-0.181
UUCCUAGAAACCCAGACUG against SPATA31E1	-3.97
UGCAUAGACAAGGCAGUCG against ZNRF2	-2.35
UGACCUGUAGCGUUGCAGC against EFCC1	-0.581
UUCUUCUACAGGCUUGAGG against SMNDC1	-0.35
UUUCAGAUCAUACUCGCCG against VPS33B	0.89
UUCUCAUCAAGCUGUCUCC against SH3RF2	0.136
UGCAUUUGAAGACUCACUC against HMG20A	0.87
UAACGAAUAAUUUCUGCUC against HPGDS	-0.285
UGAUGUCUACAAUAUCACC against RPL21P20	-2.36
UUAAUUACUCUCUUCAAUG against UGT2B7	-0.533

Sequence	seed-corrected z-score
UCGGAAUAAAUUGAGCUGC against API5	-16.5
UCCUUGUCGACAACGAGUG against GAPVD1	-3.68
UAGAUGUGCAUGUAGGUGA against ADO	0.279
UACAGGUAAACAGGUCGUG against SKINT1L	-3.34
UCUGCGGUUACUCUCCAUC against TLX1	-0.0327
AUGCGAACCUCAUAGGUGG against SNX12	-0.364
AAUGUGCUUAGCGCAGGUG against LINC01530	0.0903
UCCUGGAUACGCAACUUGA against C2orf68	-0.63
UCUCGUAUGAUAUAAUCUC against HCN1	0.749
UUCAAAUCCCUAUUAAAGC against ARFIP1	0.962
UCGAUAGUCAUCAAAGAUC against VWC2L	-2.99
UUCAUUGCGAUUAGCCUGC against ANXA13	-0.522
UAAUUAAUAUCGUCCAGAG against C6orf120	-0.208
UCACAUGCAUCAAUUUUCG against NDUFB5	0.331
UUGUGAGCCGACAGGAUGC against PYCR2	-0.604
AAAUCGAUGAGAAACCUGC against KAT6A	0.325
UGCAGGUUCAGCUUGUCUG against LGALS2	-2.58
AAGGUAAACAUGUUCUCGC against TARSL2	0.287
UCUUCUUAGACCUUUCGGG against PRPF38A	-2.28
UACAGAUCCGCGAUGUACU against RCN3	0.823
AGUGUGACAAGAACGUGCC against MYL6P5	-0.946
UAUUUGGGUGGUUCAGUUG against NEK6	-0.0182
UAGCUUCGAAUAAACAUCC against FAM3D	-4.22

Sequence	seed-corrected z-score
UACCCGGAAAAGUAAAUCC against ROBO2	0.288
UGUCAUAUACGCUCCAUAC against EYA4	-0.104
AUAGCGAUUAUUCUCACAG against PDHA1	0.0331
UUAAAUGUAAGCAGGUUUC against CYTL1	0.276
UUAGCUGCAAUUGCCUUCU against ZWINT	-2.63
UAUCUAAAGAGACCCUGUC against YPEL1	1.06
UGUCUGUUGAUGGCCAAGC against AMELX	0.157
UGAAGUAAUGGUGAGAGGG against CRYAB	0.664
UAAAUAGUUCUCGUCUUUC against EHF	0.511
AUACGUAUCCCGGACGCAG against SLC25A47	2.25
AUCGCGAACACUAACGUAC against SUB1	-0.141
UACAUCUCCAGGGUCAGCG against CALY	-0.514
UAUCGAUUUGGGUCGUAGC against GNL1	0.128
UAUAAGUAAGCCUAGCUUG against C16orf54	0.684
UAUGUUUCUCGUCUCAACA against DNM1P49	-0.258
UCGGAUGUAUCUGAGGUGC against DCAF8L1	-0.269
UUCAGUUCGUAAUCUCUCU against FLOT1	0.706
AGCUGGUCAAUGUAGUCGC against MAPK11	0.202
GUUGUGACCUGUCACGAUG against CTU1	-1.99
UUUGCAUCGUGGUAUUUCC against CTCFL	0.259
UGUUGAUAAGUUACCAUCC against GPCPD1	0.968
UGCUUGUCUCGGUUAAUGC against NCF2	-0.104
UCAGGAACACCGAGUACUC against S100A5	-0.776

Sequence	seed-corrected z-score
UUCGGUAAGACAUCAGUGG against STAG2	0.75
UUCCUUAAGGUGUCCCUCC against HSPA12A	0.369
UCGGUAUUCAAACCCUUCG against HIRA	0.423
UUAUGGGCUCUGAUGACCG against DIP2C	0.0672
AUCAGUACUAAAAUAUCGG against ATG2B	0.25
UCUGCUGUCCUGUAAGUCG against AMACR	0.214
UCAGUUGUUACGCAAGGUG against PI16	-0.652
UAUGGAGAGAGAAUAACUG against SDHC	0.151
UGGGUGUCCAUUCUCGAGC against PPP1R18	1.72
UUCUCGAUGCGGUCCAUCC against RILPL1	1.36
UUGCGAUGGAAAGACAUGU against CD5	0.451
UUCCCGUUCAUUUUGCAAC against ASZ1	-0.283
AUCUUGGUGAUUUCGCGGC against NDN	-2.11
UUACUGCUGAAUACAGACU against HRASLS	-2.09
UUUGGAACUGGUCAUGUGU against RPL29P30	-3.1
UUAGUUGCACCCAAAUCCA against CCDC17	-2.22
UAUUAGUCCCGGACGAAUG against SCAF8	-0.115
UGUACGAUGAAGGUCAUGC against SLC34A2	-0.00732
UCUUUAUCAAGUUUACAGG against LANCL3	-0.0126
UUCAGCAUUUGAUUCAAUC against HTRA4	-0.127
UGCUGGAUCAGGGAGAUAG against TRPM2	-2.19
UUCACUGUCAGUCCGAUGG against COPZ1	-3.71
UAGUGUACAAGGGUCAGGC against TSPAN17	0.12

Sequence	seed-corrected z-score
AAAUGAACAGGUUUGGAAC against GRPR	0.695
UCUUUUUGUAGGUCUCUGC against RCN3	-3.02
UCAUAGUCCGCGAUCACCU against EDF1	-0.388
UUCCUUUUGCGUCUGGAUC against ZC2HC1C	-1.55
UAGGGAUUCCCUGUAGUUC against COLEC10	1.57
UCAUUAGUAAUAUCGUCGG against HSP90AA1	-0.64
UACAGUGCAGGAUCUUCUC against NBL1	-0.461
UUCCUUGUUAGCACAGACC against GSR	-0.669
UUCUAGAUUAUUAUAGGAC against LRFN5	-0.0413
UUUAUUUAGGGAGCUCCAG against ETHE1	0.835
UUUUCCUUAAUUAACGGCA against DTYMK	-0.22
AUACAUGCAGCUGUGGUUG against GABRB1	-1.3
UAGACAACAUCAGUGAUCC against RPS8P4	0.47
UUCUUCAUCAGCUUAACCG against C1QTNF4	-0.00119
AGAGUUCAAAUGUAUUGUC against KLHL21	-1.34
AGAGUUAAAACUGGAGGCG against POU2F3	0.349
UCUUCACGCAGUAUCUUUC against SLC25A13	1.22
AUAUUUCAUAUAGGCGAUG against PLA2G10	-0.215
AAAGUCUCCAGUACGAUGU against MROH3P	1.9
UUGUUUAUGAGCAAGGUGG against RPL41	-0.22
UUCUUUGCCCGCUUGAGCU against CCDC86	-0.859
UCGGUGAUGAGGCUGAUCC against G6PC3	-0.843
UUCCUUGGAGCUGGGAUCU against PSORS1C1	-1.32

Sequence	seed-corrected z-score
ACAGUGGAAACCUCACUUC against FOXP3	0.0552
UUCAUUAAGAAGCACCUGG against NDFIP2	0.91
UGAUAAACCACAGCAACUC against TYMS	1.01
UCCUGGUUCACCAAUUUCU against COL9A1	-0.362
UACUGAUUGAGUGCCCUGC against FGGY	-5.78
UCUUGUGGAUGUAAUAUGC against SIMC1	-0.283
AUUGUGACUAUUAUGAGUC against MTND5P10	-0.792
UGCUUCAACAAAUCGGGCC against C7orf57	-2.05
UUAGGGACGAUGUCCACGG against RSPH6A	-0.977
UCAAUUCUGAGCUUCGGUC against SPATA13	0.999
AUAGUAAGCAGCCUUCUGC against HOXD3	-3.99
UGCUUGAACGUGUCCGUCC against LRRC4B	-0.284
UCCCAUACCAUCCACAGUG against SGCZ	0.248
AUAGGAAGAACUCUGUUUG against SCHIP1	-2.03
UUUCGGUACGUGUAGUAGC against STRA6	0.803
UACUAGAUGUGGUGCAUCC against RPS6KA3	0.496
AUCCGAACCAGGUAGACAC against PRTG	0.374
UUUCUUCCCAUGAUCUUUC against RALBP1	0.057
